Results reported in PubChem BioAssay (EPA / NIEHS).
Records with an inconclusive call do not appear. The source holds several records for some structures; these can differ, active in one and inactive in another. Calls of active or inactive are those of the source. The calls were made as follows, unless noted: active = hit-call score of the fitted dose curve at least 0.9, where 1 is the maximum; inactive = score below 0.9.

Columns and labels:
[1] = molecular target: human CYP1A1, CYP1A1 (gene 1543) (UniProt P04798); experiment: NVS_ADME_hCYP1A1: NovaScreen (NVS) CYP450-related Enzyme Activity (ADME) Assay for human CYP1A1 (AID 2283100; active = hit-call score of the fitted dose curve at least 0.9, where 1 is the maximum)
Sequence of human CYP1A1, CYP1A1 (gene 1543) (P04798 whole entry, looked up): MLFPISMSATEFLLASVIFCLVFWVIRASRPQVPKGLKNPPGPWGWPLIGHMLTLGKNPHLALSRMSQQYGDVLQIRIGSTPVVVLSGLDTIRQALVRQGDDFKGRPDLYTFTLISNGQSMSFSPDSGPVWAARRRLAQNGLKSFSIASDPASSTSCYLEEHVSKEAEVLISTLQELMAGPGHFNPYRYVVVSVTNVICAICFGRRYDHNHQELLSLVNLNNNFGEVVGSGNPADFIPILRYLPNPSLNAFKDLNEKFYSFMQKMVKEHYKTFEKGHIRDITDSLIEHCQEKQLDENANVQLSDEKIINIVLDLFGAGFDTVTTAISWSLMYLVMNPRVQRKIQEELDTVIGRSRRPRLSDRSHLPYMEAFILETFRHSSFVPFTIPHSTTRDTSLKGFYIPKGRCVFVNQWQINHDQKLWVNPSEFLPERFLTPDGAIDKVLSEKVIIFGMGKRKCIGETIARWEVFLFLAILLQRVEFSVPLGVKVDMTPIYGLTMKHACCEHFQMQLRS
Procedure, shortened: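 Cell-free fluorescence assay of recombinant human CYP1A1 activity with a specific substrate, read 1 h after dosing. Compounds were screened in duplicate at 10 uM, then hits tested in concentration-response up to 20 uM; acetonitrile served as baseline.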

[2] = molecular target: human CYP2A6, CYP2A6 (gene 1548) (UniProt P11509); experiment: NVS_ADME_hCYP2A6: NovaScreen (NVS) CYP450-related Enzyme Activity (ADME) Assay for human CYP2A6 (AID 2283099; active = hit-call score of the fitted dose curve at least 0.9, where 1 is the maximum)
Sequence of human CYP2A6, CYP2A6 (gene 1548) (P11509 whole entry, looked up): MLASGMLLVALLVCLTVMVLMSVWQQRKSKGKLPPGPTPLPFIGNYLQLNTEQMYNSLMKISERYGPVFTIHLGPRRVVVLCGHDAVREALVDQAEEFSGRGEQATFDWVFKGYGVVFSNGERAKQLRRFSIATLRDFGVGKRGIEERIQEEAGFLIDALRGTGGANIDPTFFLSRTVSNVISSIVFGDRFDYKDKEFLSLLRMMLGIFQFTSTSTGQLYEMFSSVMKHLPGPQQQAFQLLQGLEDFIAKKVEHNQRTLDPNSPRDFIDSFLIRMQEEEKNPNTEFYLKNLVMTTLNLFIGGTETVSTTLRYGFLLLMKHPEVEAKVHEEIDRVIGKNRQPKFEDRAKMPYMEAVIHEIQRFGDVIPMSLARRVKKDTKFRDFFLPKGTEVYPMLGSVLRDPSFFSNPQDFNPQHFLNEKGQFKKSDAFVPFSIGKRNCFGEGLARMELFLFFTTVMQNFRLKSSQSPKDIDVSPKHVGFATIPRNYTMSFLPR
Procedure, shortened: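 Cell-free fluorescence readout of recombinant human CYP2A6 expressed in insect cells, read 0.5 h after dosing; loss of signal versus acetonitrile negative control. Primary screen in duplicate at 10 uM; actives re-run in concentration-response up to 20 uM.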

[3] = read-out: Interleukin-1 alpha (IL1a), IL1A (gene 3552); experiment: BSK_LPS_IL1a: BioMAP Diversity Plus: LPS Assay for Interleukin-1 alpha (IL1a) Biomarker Activity (AID 2283080); settings: primary human HUVEC with PBMC; actives raise or lower the signal
Procedure, shortened: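 Human umbilical vein endothelial cells co-cultured with peripheral blood mononuclear cells were LPS-stimulated and exposed to test chemicals for 24 h. IL-1 alpha was quantified by ELISA, with bidirectional curve fitting against DMSO as the negative control and baseline.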

[4] = read-out: Monocyte Chemoattractant Protein-1 (MCP1), CCL2 (gene 6347); experiment: BSK_LPS_MCP1: BioMAP Diversity Plus: LPS Assay for Monocyte Chemoattractant Protein-1 (MCP1) Biomarker Activity (AID 2283081); settings: primary human HUVEC with PBMC; actives raise or lower the signal;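 as to AC50: secreted MCP-1 protein quantified by ELISA in culture supernatant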
Procedure, shortened: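 HUVEC plus PBMC co-culture (human primary cells, LPS system) exposed to test chemical for 24 h; MCP-1 measured by ELISA. Bidirectional curve fitting against DMSO baseline; parallel SRB total-protein staining flags overt cytotoxicity.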

[5] = BSK_LPS_PGE2: BioMAP Diversity Plus: LPS Assay for Prostaglandin E2 (PGE2) Biomarker Activity (AID 2283082); settings: primary human HUVEC with PBMC; actives raise or lower the signal;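 as to AC50: secreted prostaglandin E2 measured by ELISA in LPS-stimulated co-culture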
Procedure, shortened: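 Endpoint derived from bidirectional curve fitting versus DMSO of ELISA-measured PGE2 in LPS-stimulated human primary vascular co-culture (HUVEC with PBMC) harvested at 24 h.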

[6] = read-out: Macrophage colony-stimulating factor (MCSF), CSF1 (gene 1435); experiment: BSK_LPS_MCSF: BioMAP Diversity Plus: LPS Assay for Macrophage colony-stimulating factor (MCSF) Biomarker Activity (AID 2283083); settings: primary human HUVEC with PBMC; actives raise or lower the signal
Procedure, shortened: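 Human umbilical vein endothelial cells co-cultured with peripheral blood mononuclear cells were exposed to compound for 24 h. M-CSF levels were measured by ELISA, and bidirectional curve fitting used DMSO as the negative control and baseline.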

[7] = read-out: Tissue Factor, F3 (gene 2152); experiment: BSK_LPS_TissueFactor: BioMAP Diversity Plus: LPS Assay for Tissue Factor Biomarker Activity (AID 2283084); settings: primary human HUVEC with PBMC; actives raise or lower the signal
Procedure, shortened: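 Human umbilical vein endothelial cells co-cultured with peripheral blood mononuclear cells were dosed and stimulated with LPS. Cell-surface CD142 was quantified by ELISA at 24 h. Activity was fitted bidirectionally against DMSO baseline.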

[8] = read-out: Tumor necrosis factor (Homo sapiens) (UniProt P01375); experiment: BSK_LPS_TNFa: BioMAP Diversity Plus: LPS Assay for Tumour Necrosis Factor alpha (TNFa) Biomarker Activity (AID 2283085); settings: primary human HUVEC with PBMC; actives raise or lower the signal
Procedure, shortened: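 Primary human vascular co-culture of HUVEC and PBMC; TNFa ELISA 24 h after treatment, analysed as increase or decrease relative to DMSO control.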

[9] = read-out: Vascular cell adhesion molecule 1 (VCAM1), VCAM1 (gene 7412); experiment: BSK_LPS_VCAM1: BioMAP Diversity Plus: LPS Assay for Vascular cell adhesion molecule 1 (VCAM1) Biomarker Activity (AID 2283086); settings: primary human HUVEC with PBMC; actives raise or lower the signal
Procedure, shortened: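 Primary human vascular co-culture (umbilical vein endothelium plus PBMC) stimulated with LPS received chemical; 24 h later VCAM-1 was read by ELISA. Overt cytotoxicity was assessed by sulforhodamine B staining of parallel cultures at the same time point.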

CD38, CD38 (gene 952) = experiment: BSK_SAg_CD38: BioMAP Diversity Plus: SAg Assay for CD38 Biomarker Activity (AID 2283087); settings: primary human HUVEC with PBMC; actives raise or lower the signal
Procedure, shortened: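 Fluorescence ELISA of cell-surface CD38 served as the read-out, with either increase or decrease fitted against DMSO controls. Cells were a human umbilical vein endothelium plus PBMC co-culture under SEB/TSST-1 stimulation, measured 24 h after dosing.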

CD69, CD69 (gene 969) = experiment: BSK_SAg_CD69: BioMAP Diversity Plus: SAg Assay for CD69 Biomarker Activity (AID 2283089); settings: primary human HUVEC with PBMC; actives raise or lower the signal;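 as to AC50: cell surface CD69 protein quantified by ELISA with fluorescence detection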
Procedure, shortened: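 Primary human vascular co-culture (umbilical vein endothelium with peripheral blood mononuclear cells) exposed to test chemical for 24 h. CD69 levels quantified by fluorescence ELISA; DMSO served as negative control for bidirectional fitting.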

[10] = read-out: Monocyte Chemoattractant Protein-1 (MCP1), CCL2 (gene 6347); experiment: BSK_SAg_MCP1: BioMAP Diversity Plus: SAg Assay for Monocyte Chemoattractant Protein-1 (MCP1) Biomarker Activity (AID 2283090); settings: primary human HUVEC with PBMC; actives raise or lower the signal
Procedure, shortened: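 MCP-1 levels in the endothelial–PBMC SAg co-culture were quantified by ELISA at 24 h post-dosing; both increases and decreases versus DMSO scored. Cytotoxicity monitored by SRB total protein in parallel cultures.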

[11] = read-out: E-selectin (Homo sapiens) (UniProt P16581); experiment: BSK_SAg_Eselectin: BioMAP Diversity Plus: SAg Assay for Eselectin Biomarker Activity (AID 2283091); settings: primary human HUVEC with PBMC; actives raise or lower the signal
Procedure, shortened: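 HUVEC co-cultured with PBMC, compound dosed then read at 24 h; E-selectin measured by ELISA. Activity fitted bidirectionally against DMSO as negative control and baseline.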

[12] = read-out: Monokine induced gamma interferon (MIG), CXCL9 (gene 4283); experiment: BSK_SAg_MIG: BioMAP Diversity Plus: SAg Assay for Monokine induced gamma interferon (MIG) Biomarker Activity (AID 2283092); settings: primary human HUVEC with PBMC; actives raise or lower the signal
Procedure, shortened: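 Endothelial cells and PBMC were co-cultured, exposed to test chemicals, and sampled 24 h later. MIG was measured by ELISA, and responses were fitted in both directions relative to DMSO.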

[13] = BSK_SAg_PBMCCytotoxicity: PBMC Cytotoxicity Assessment in the BioMAP Diversity Plus: SAg Assay (AID 2283093); settings: primary human HUVEC with PBMC;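 also: PBMC viability measured as Alamar Blue reduction fluorescence at 546/580 nm; fitted both ways against DMSO so a hit may be loss or gain of signal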;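 as to AC50: PBMC superantigen activated with SEB plus TSST-1 one hour after compound addition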
Procedure, shortened: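 Compound added to 75,000 PBMC/well for 1 h; SEB and TSST-1 then added at 20 ng/mL final each; 90 h incubation; Alamar Blue 6 h; read 546/580 nm ex/em. Activity fitted bidirectionally relative to DMSO baseline.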

[14] = read-out: Interleukin-8 (IL8), CXCL8 (gene 3576); experiment: BSK_SAg_IL8: BioMAP Diversity Plus: SAg Assay for Interleukin-8 (IL8) Biomarker Activity (AID 2283094); settings: primary human HUVEC with PBMC; actives raise or lower the signal
Procedure, shortened: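 In this co-culture of human umbilical vein endothelium with peripheral blood mononuclear cells, IL-8 is assayed by ELISA at 24 h. DMSO serves as baseline for bidirectional curve fitting.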

[15] = BSK_SAg_Proliferation: Cell Proliferation Assessment in the BioMAP Diversity Plus: SAg Assay (AID 2283095); settings: primary human HUVEC with PBMC;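 also: relative cell number as total protein by SRB absorbance in sub-confluent culture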
Procedure, shortened: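 Readout is SRB-stained protein (560 nm) in a primary human HUVEC and PBMC co-culture; sub-confluent cultures are read at 96 h. Activity is fitted bidirectionally using DMSO as baseline.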

[16] = BSK_SAg_SRB: Viability Assessment in the BioMAP Diversity Plus: SAg Assay (AID 2283096); settings: primary human HUVEC with PBMC;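 also: cells read one day after compound addition; hits may be either gain or loss of signal compared with DMSO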
Procedure, shortened: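 Total protein by sulforhodamine B staining, 24 h after dosing, in HUVEC–PBMC co-culture; DMSO-referenced bidirectional fitting.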

[17] = molecular target: human CYP19A1, CYP19A1 (gene 1588) (UniProt P11511); experiment: NVS_ADME_hCYP19A1: NovaScreen (NVS) CYP450-related Enzyme Activity (ADME) Assay for human CYP19A1 (AID 2283098; active = hit-call score of the fitted dose curve at least 0.9, where 1 is the maximum;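 as to AC50: potency for inhibitors seen as loss of fluorescent enzyme signal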)
Sequence of human CYP19A1, CYP19A1 (gene 1588) (P11511 whole entry, looked up): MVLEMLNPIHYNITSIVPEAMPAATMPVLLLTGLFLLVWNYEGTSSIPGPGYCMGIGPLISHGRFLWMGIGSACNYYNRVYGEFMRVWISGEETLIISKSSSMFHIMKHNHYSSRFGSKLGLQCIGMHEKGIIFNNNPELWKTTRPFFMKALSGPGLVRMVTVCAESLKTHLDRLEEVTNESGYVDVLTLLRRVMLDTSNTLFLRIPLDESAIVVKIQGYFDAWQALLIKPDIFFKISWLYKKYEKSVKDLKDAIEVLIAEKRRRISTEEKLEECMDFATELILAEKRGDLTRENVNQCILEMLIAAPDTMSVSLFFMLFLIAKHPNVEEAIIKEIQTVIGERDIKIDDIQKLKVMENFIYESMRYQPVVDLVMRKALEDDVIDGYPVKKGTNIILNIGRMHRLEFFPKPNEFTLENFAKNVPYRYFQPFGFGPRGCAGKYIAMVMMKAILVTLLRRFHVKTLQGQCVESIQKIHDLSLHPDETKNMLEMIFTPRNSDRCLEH
Procedure, shortened: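 Biochem, cell-free; recombinant enzyme + specific substrate; fluorescence intensity at 0.5 h post-dose; 10 uM duplicate primary, conc. series for actives; acetonitrile = negative control/baseline; positive and negative controls on every plate.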

Sequence of Tumor necrosis factor (Homo sapiens) (P01375 whole entry, looked up): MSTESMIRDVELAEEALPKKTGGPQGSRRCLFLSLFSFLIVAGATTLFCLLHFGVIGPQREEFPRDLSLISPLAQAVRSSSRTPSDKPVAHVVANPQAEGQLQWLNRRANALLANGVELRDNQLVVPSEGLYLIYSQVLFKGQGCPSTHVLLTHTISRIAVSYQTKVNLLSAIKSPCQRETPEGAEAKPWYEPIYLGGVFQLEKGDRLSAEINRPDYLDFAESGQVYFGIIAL
Sequence of E-selectin (Homo sapiens) (P16581 whole entry, looked up): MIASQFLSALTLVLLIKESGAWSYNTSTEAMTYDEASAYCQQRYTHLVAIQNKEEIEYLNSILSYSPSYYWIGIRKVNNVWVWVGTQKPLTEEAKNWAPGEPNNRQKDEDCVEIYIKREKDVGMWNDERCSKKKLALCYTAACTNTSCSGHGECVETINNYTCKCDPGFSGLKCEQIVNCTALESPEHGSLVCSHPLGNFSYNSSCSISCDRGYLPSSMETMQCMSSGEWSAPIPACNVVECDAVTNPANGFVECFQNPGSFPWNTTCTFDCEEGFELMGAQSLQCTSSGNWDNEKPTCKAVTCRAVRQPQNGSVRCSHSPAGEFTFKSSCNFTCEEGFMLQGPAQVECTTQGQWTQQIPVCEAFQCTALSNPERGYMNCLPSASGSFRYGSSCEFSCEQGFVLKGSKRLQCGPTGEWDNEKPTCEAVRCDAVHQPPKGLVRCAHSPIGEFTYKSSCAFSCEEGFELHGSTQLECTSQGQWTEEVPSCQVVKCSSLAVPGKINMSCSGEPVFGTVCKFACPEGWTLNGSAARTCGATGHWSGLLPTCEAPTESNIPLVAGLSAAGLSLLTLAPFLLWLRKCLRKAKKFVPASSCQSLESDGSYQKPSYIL

For `CCCCN(CCCC)SN(C)C(=O)Oc1cccc2c1OC(C)(C)C2`, the outcome [1] was “inactive”.
In the case of `CSC(C)(C)C=NO`, the outcome [1] is reported as “inactive”.
For `CN(C)C(=O)Cl`, the outcome [2] was “inactive”.
In the case of `CCC(C)(C)c1ccc(O)cc1`, the outcome [2] is reported as “inactive”.
In the case of `CC(C)(C)c1ccccc1OP(=O)(Oc1ccccc1)Oc1ccccc1`, the AC50 [3] is reported as 27.3 µM (active), the AC50 [4] is reported as 20 µM (active) and the outcome [5] is reported as “inactive”. The AC50 [6] was 20 µM (active), the outcome [7] was “inactive” and the outcome [8] was “inactive”. The AC50 [9] was 20 µM (active), the AC50 (CD38, CD38 (gene 952)) was 30.7 µM (active) and the AC50 (CD69, CD69 (gene 969)) was 27.5 µM (active). For the same molecule, the AC50 [10] was 27.7 µM (active), the AC50 [11] was 20 µM (active) and the AC50 [12] was 34.6 µM (active). For the same molecule, the AC50 [13] was 33.2 µM (active), the AC50 [14] was 20 µM (active) and the AC50 [15] was 10.8 µM (active). For the same molecule, the AC50 [16] was 30.7 µM (active).
With `N#Cc1c(-c2ccc(Cl)cc2)[nH]c(C(F)(F)F)c1Br` the AC50 [3] was 1.36 µM (active), the outcome [4] was “inactive” and the AC50 [5] was 0.949 µM (active). For the same molecule, the outcome [6] was “inactive”, the outcome [7] was “inactive” and the AC50 [8] was 0.016 µM (active). The AC50 [9] was 3.97 µM (active), the AC50 (CD38, CD38 (gene 952)) was 0.343 µM (active) and the AC50 [10] was 1.53 µM (active). The AC50 [11] was 0.267 µM (active), the AC50 [12] was 2.85 µM (active) and the AC50 [13] was 5.4 µM (active). The AC50 [14] was 0.178 µM (active), the AC50 [15] was 1.86 µM (active) and the AC50 [16] was 4.34 µM (active).
In the case of `Cc1ccc([N+](=O)[O-])cc1C`, the outcome [3] is reported as “inactive”, the outcome [4] is reported as “inactive” and the outcome [5] is reported as “inactive”. For the same molecule, the outcome [6] was “inactive”, the outcome [7] was “inactive” and the outcome [8] was “inactive”. The outcome [9] was “inactive”, the outcome (CD38, CD38 (gene 952)) was “inactive” and the outcome [10] was “inactive”. For the same molecule, the outcome [11] was “inactive”, the outcome [12] was “inactive” and the outcome [13] was “inactive”. For the same molecule, the outcome [14] was “inactive”, the outcome [15] was “inactive” and the outcome [16] was “inactive”. The outcome [17] was “inactive”.
For `CCCCCCCc1ccc(O)cc1`, the AC50 [3] was 31.2 µM (active), the AC50 [4] was 36.5 µM (active) and the AC50 [5] was 2.95 µM (active). For the same molecule, the AC50 [6] was 32 µM (active), the AC50 [7] was 38.1 µM (active) and the AC50 [8] was 30.8 µM (active). The AC50 [9] was 36.2 µM (active), the AC50 (CD38, CD38 (gene 952)) was 35.7 µM (active) and the AC50 (CD69, CD69 (gene 969)) was 39.2 µM (active). The AC50 [10] was 36 µM (active), the AC50 [11] was 31.6 µM (active) and the AC50 [12] was 37.2 µM (active). The AC50 [13] was 27.5 µM (active), the AC50 [14] was 33.1 µM (active) and the AC50 [15] was 18.8 µM (active). The AC50 [16] was 37.1 µM (active), the AC50 [17] was 5.15 µM (active) and the outcome [17] was “inactive”.
For `CCOc1ccc(C(C)(C)COCc2cccc(Oc3ccccc3)c2)cc1`, the outcome [4] was “inactive”, the outcome [5] was “inactive” and the outcome [6] was “inactive”. The outcome [7] was “inactive”, the AC50 [8] was 1.15 µM (active) and the outcome [9] was “inactive”. For the same molecule, the outcome (CD38, CD38 (gene 952)) was “inactive”, the outcome (CD69, CD69 (gene 969)) was “inactive” and the outcome [10] was “inactive”. The outcome [11] was “inactive”, the outcome [12] was “inactive” and the outcome [13] was “inactive”. The outcome [14] was “inactive”, the AC50 [15] was 20 µM (active) and the outcome [16] was “inactive”. For the same molecule, the outcome [17] was “inactive”.
For `N#Cc1cc([N+](=O)[O-])ccc1N`, the outcome [3] was “inactive”, the outcome [4] was “inactive” and the outcome [5] was “inactive”. For the same molecule, the outcome [6] was “inactive”, the outcome [7] was “inactive” and the outcome [8] was “inactive”. The outcome [9] was “inactive”, the outcome (CD38, CD38 (gene 952)) was “inactive” and the outcome [10] was “inactive”. The outcome [11] was “inactive”, the outcome [12] was “inactive” and the outcome [13] was “inactive”. For the same molecule, the outcome [14] was “inactive”, the outcome [15] was “inactive” and the outcome [16] was “inactive”.
